D1 PAM: human D1 dopamine receptor positive modulation; HEK293 TREx D1 cells, calcium flux, dopamine EC20 potentiation; potentiation, % at 10 µM; P21728; hit rate 0.036% among 360,000; AID 504651; in the data active = potentiation above about 30%; also: 0% is about no effect
TRPV1 potentiator: potentiators of human vanilloid receptor 1 (TRPV1). TRPV1-expressing cells, Fluo-8 calcium influx, capsaicin EC20 potentiation. potentiation, % at 8.33 µM. hit rate 0.02% among 320,000. AID 540277; in the data active = potentiation above about 80%; inconclusive = between about 30% and that limit; also: 0% is about no effect
Target sequence (Q8NER1 whole entry, looked up): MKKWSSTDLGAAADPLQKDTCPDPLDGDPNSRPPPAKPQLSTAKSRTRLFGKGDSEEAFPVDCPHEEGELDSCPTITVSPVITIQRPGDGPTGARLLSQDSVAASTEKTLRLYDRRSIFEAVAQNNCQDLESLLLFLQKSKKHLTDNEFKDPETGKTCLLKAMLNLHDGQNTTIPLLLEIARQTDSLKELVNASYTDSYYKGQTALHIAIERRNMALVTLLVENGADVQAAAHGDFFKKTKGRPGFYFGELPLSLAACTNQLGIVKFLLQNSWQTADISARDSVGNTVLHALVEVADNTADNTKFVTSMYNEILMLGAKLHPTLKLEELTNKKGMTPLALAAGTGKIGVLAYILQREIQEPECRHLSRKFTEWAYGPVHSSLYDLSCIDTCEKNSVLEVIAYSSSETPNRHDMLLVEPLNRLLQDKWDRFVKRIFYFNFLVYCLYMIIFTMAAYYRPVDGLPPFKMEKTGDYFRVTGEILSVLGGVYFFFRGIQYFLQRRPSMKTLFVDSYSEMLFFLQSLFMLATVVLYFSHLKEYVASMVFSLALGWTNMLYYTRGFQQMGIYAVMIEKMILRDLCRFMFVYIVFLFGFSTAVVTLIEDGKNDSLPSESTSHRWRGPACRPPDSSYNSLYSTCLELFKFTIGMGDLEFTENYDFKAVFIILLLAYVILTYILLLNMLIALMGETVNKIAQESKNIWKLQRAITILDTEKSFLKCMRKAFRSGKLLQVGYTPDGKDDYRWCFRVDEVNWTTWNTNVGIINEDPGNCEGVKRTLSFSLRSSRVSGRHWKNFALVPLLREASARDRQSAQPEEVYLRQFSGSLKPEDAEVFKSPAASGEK
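Fluo-8 calcium influx in TRPV1-expressing cells, kinetic read (ex 480/em 520 nm). Compound added and read 3 min for agonist activity, followed by capsaicin at EC20 final and 2 min further read for enhancement.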
D1 antagonist: blocks dopamine activation of the human D1 receptor; AID 504652; HEK293 TREx D1 cells, calcium flux, dopamine EC80; stronger effect = lower value; hit rate 3.2% among 360,000; activity change, negative = inhibition, % at 10 µM; in the data active = activity change below about -30%; also: % is scaled to controls: 0 for no effect and ±100 for the full control effect
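After overnight tetracycline induction at 30 C, force-coupled D1 HEK293 cells took up a no-wash calcium dye at room temperature. Compounds were added and monitored 180 s, and the response to EC80 dopamine was then recorded.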
D1 ag: human D1 receptor agonism | HEK293 T-REx D1 cells, calcium flux, agonist mode | hit rate 1% among 360,000 | AID 504660 | activation, % at 2 µM | P21728; in the data active = activation above about 30%; also: 0% is about no effect
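Inducible HEK293 T-REx D1 cells, force-coupled to calcium signalling, were plated at 4000 cells/well with tetracycline and held overnight at 30 C. After no-wash calcium dye loading, compound-evoked calcium rise over 180 s flagged agonists.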
TRPV1 agonist: activates the human vanilloid receptor TRPV1; Q8NER1; TRPV1-expressing cells, Fluo-8 calcium influx, agonist mode; activation, % at 8.33 µM; hit rate 0.19% among 320,000; in the data active = activation above about 80%; inconclusive = between about 30% and that limit; also: 0% is about no effect
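Fluo-8 calcium influx in TRPV1-expressing cells, kinetic read (ex 480/em 520 nm). Compound added and read 3 min for agonist activity, followed by capsaicin at EC20 final and 2 min further read for enhancement.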
The depositor's hits bear a star; ? = inconclusive; . = no result shown; ! = a repeat was not active. Sampled rows, rich in hits. Any-hit rate of the full collection: about 4.2%.

SMILES	D1 PAM	TRPV1 potentiator	D1 antagonist	D1 ag	TRPV1 agonist
O=C(C1CC(=O)N(C2CCCC2)C1)N1CCC(Cc2ccccc2)CC1 (stereo not given)	-13.8	22.5	-37.9*	7.3	-4.9
Cc1cccc(-n2c(CNC(=O)c3cccc(F)c3)nnc2SCC(=O)Nc2ccccc2F)c1	-2.6	.	-8.8	1.4	.
O=C(Nc1ccc(F)cc1)c1cccc(N2C(=O)C3C4C=CC(C4)C3C2=O)c1 (stereo not given)	-5.0	-19.2	2.2	9.1	19.1
COc1ccc(OC)c(CN2CCCCCC2)c1	-3.4	-7.3	15.5	4.1	-0.6
CCOc1ccccc1CNC(=O)c1cc2c(=O)n(Cc3ccco3)ccc2nc1C	-4.7	.	16.0	0.8	.
COC(=O)c1[nH]c2ccc(Cl)cc2c1NC(=O)CCN1CCOCC1	-6.0	5.1	-37.8*	0.9	0.4
O=C(Nc1ccc(O)cc1)/C(=C\C=C\c1ccccc1)NC(=O)c1ccccc1	3.6	-0.2	-31.9*	2.0	?
CCN(CC)C(=O)COc1ccc(/C(C)=N/NC(=O)c2ccccc2Br)cc1	-1.6	-0.4	-6.4	1.7	0.1
Cn1c(-c2ccc(F)cc2)cnc1NCc1cc2c(cc1[N+](=O)[O-])OCO2	-4.8	1.9	-77.0*	23.8	-4.3
Cc1cc2c(s1)c1cnn(Cc3ccc(F)c(Cl)c3)c(=O)c1n2C	-4.3	.	-11.3	0.4	.
Cc1nc(Nc2ccc(Cl)cc2Cl)sc1C(=O)Nc1ccccc1	4.1	-0.4	-1.0	-0.1	?
Cc1ccc(/C=C/c2onc(C)c2S(=O)(=O)N2CCC(C(=O)Nc3ccc(OC(F)(F)F)cc3)CC2)cc1	-3.9	.	-67.5*	1.9	.
O=C(NCc1ccccn1)c1cc(-c2ccncc2)nc2ccccc12	3.0	0.3	0.8	1.5	-1.6
O=C(c1ccccc1)N1CCCc2ccccc21	-3.8	-6.7	-2.4	1.0	-0.9
COC(=O)c1nc(Nc2cc(F)cc(F)c2)nc(NC2CCCC2)n1	4.4	.	21.7	4.6	.
C=CCn1c(COc2ccccc2F)nnc1SCC(=O)Nc1cc2oc3ccccc3c2cc1OC	-2.8	2.9	16.5	3.2	2.6
CC(C)CCN(Cc1ccco1)C(=O)c1cc2c(Cl)nc3ccccc3c2s1	-2.4	.	1.7	20.3	.
O=C(Nc1ccc(F)c(F)c1)c1ccc(F)c(S(=O)(=O)N2CCOCC2)c1	-3.2	-12.6	-32.9*	15.4	?
Cc1csc2nc(CNS(=O)(=O)c3ccc4c(c3)CCCC4)cn12	-16.6	-19.4	-60.2*	9.7	26.3
Cc1c(C(=O)c2ccc(F)cc2)c2ccccn2c1CCc1ccccn1	-12.7	-6.7	-53.6*	1.2	7.8
O=C(C1=NN(c2ccccc2)C2C(=O)N(c3cccc(Cl)c3)C(=O)C12)c1ccccc1 (stereo not given)	-0.7	0.5	14.6	104.2*	?
CCOC(=O)Cn1c(=N)n(Cc2ccc(C(C)(C)C)cc2)c2ccccc21	-1.4	.	1.1	47.5*	.
CCOC(=O)N1CCN(C(=O)CN(Cc2ccc(Cl)cc2)S(=O)(=O)c2ccccc2)CC1	-0.6	-11.5	-39.0*	3.0	5.6
Cc1oc(-c2cccc(Cl)c2)nc1CN1CCC(C(=O)NC2CC2)CC1	-3.9	0.6	4.9	2.9	0.3
COc1ccc(-c2noc(CSc3nnc(C)n3-c3ccc(F)cc3)n2)cc1	-0.1	.	-29.3	4.3	.
SMILES	D1 PAM	TRPV1 potentiator	D1 antagonist	D1 ag	TRPV1 agonist
COc1ccc(CCNC(=O)C(=O)NCC2OCCCN2S(=O)(=O)c2cc(C)ccc2C)cc1 (stereo not given)	3.1	-5.1	-44.1*	0.7	-0.6
Cc1ccc(C2CCN(C(=O)Nc3ccc(Cl)c(Cl)c3)C2)cc1 (stereo not given)	-8.4	.	-45.0*	7.5	.
COc1cccc(-c2cc(C(=O)NCCc3ccc(C)cc3)[nH]n2)c1	-2.9	.	-70.3*	8.6	.
Nc1ccc2c(c1)Nc1ccccc1CC2	-7.0	5.7	-30.7*	-0.1	1.7
NC(=O)c1ccc(-n2nnnc2Oc2ccccc2)cc1	1.5	-1.7	-49.0*	-2.2	1.2
CCN(CCNC(=O)C1CCN(Cc2nc(-c3cccc(Cl)c3)oc2C)CC1)c1ccccc1	-5.2	-9.8	-43.9*	47.4*	8.6
O=C(Nc1ccc(F)cc1F)N1CCN(c2ccc(Cl)c(Cl)c2)CC1	-3.2	.	-31.9*	27.8	.
O=c1c2cnn(-c3ccccc3)c2ncn1Cc1ccccn1	7.5	-4.3	-40.8*	2.9	-0.1
NC(=O)CC(NC(=O)c1ccccc1)c1ccc(NCCOc2ccccc2)c([N+](=O)[O-])c1 (stereo not given)	-9.7	6.1	-34.6*	2.6	-0.8
Cc1cccc(N=Nc2ccc(O)c3ncccc23)c1	10.7	14.4	27.9	29.5	-2.1
CC(Oc1ccc(Cl)cc1Cl)c1ccnc(N)n1 (stereo not given)	7.6	14.2	-1.8	2.1	1.1
O=C(CCc1nc(-c2ccccc2F)no1)NC1CCN(Cc2ccccc2)CC1	-5.7	?	-30.1*	31.1*	0.0
COc1cccc(OCCSc2nc3ccccc3n2CC(=O)N2CCCCC2)c1	-1.6	.	9.5	5.4	.
COc1ccc(CNC(=O)c2cc(-c3ccc(OC)c(OC)c3)nc3n[nH]c(-c4ccc(C)cc4)c23)cc1	-3.2	.	-16.8	4.3	.
CCOC(=O)[C@H]1[C@H]2COc3ccc(OC)cc3[C@@H]2N2C(=O)c3cc(OC)ccc3NC(=O)[C@@]12C	-2.6	5.2	-2.6	1.3	97.1*
COc1ccc(CNC(=O)CSc2n[nH]c(-c3ccc(OC)cc3)n2)cc1	-3.1	.	9.5	-0.8	.
COc1ccc(NC(=O)CN2CCC(n3c(C)nc4cc(F)ccc43)CC2)c(OC)c1	-4.7	3.9	13.8	1.7	0.6
CCOC(=O)c1c(C)n(C)c2ccc(OCC(O)CNCCc3ccccc3)cc12 (stereo not given)	-6.8	-6.9	5.9	2.5	10.6
O=C(O)c1ccc(CNCc2c(Cl)cccc2Cl)cc1	-12.9	4.6	-50.8*	2.4	0.7
CCc1ccc2c(c1)c(=O)c(S(=O)(=O)c1ccc(F)cc1)cn2CC(=O)Nc1ccc(C)cc1C	0.0	.	-1.3	5.8	.
CCOC(=O)c1cccc(NC(=O)NC2COc3ccccc3C2)c1 (stereo not given)	-0.2	.	-8.9	5.3	.
COc1ccc(C)cc1NC(=O)Nc1ccccc1	-4.5	-3.9	2.5	0.9	25.7
O=C(Cn1nc(-c2ccccc2)ccc1=O)NCc1ccc2c(c1)OCO2	33.5*	-8.4	-5.4	-0.9	-1.0
O=C(CSC1=Nc2ccccc2C2=NC(Cc3ccccc3)C(=O)N12)Nc1cccc(Cl)c1 (stereo not given)	-0.4	.	8.3	0.4	.
COc1cc(C)ccc1OCCOCCOc1ccc([N+](=O)[O-])cc1	-0.8	10.5	-0.9	31.0*	-4.4
CC(C)C(=O)N1CCc2cc(-c3csc(N)n3)ccc21	-5.8	4.0	-42.8*	2.3	5.5
